Our source for the outcome values is PubChem BioAssay AID2284139 (EPA ToxCast).

Active and inactive are the calls of the source. How the source made its calls: active means hit-call score of the fitted dose curve at least 0.9, where 1 is the maximum; inactive means score below 0.9.

Chain of human ZAP70 Tyrosine Kinase, ZAP70 (gene 7535) (P43403 whole entry, looked up): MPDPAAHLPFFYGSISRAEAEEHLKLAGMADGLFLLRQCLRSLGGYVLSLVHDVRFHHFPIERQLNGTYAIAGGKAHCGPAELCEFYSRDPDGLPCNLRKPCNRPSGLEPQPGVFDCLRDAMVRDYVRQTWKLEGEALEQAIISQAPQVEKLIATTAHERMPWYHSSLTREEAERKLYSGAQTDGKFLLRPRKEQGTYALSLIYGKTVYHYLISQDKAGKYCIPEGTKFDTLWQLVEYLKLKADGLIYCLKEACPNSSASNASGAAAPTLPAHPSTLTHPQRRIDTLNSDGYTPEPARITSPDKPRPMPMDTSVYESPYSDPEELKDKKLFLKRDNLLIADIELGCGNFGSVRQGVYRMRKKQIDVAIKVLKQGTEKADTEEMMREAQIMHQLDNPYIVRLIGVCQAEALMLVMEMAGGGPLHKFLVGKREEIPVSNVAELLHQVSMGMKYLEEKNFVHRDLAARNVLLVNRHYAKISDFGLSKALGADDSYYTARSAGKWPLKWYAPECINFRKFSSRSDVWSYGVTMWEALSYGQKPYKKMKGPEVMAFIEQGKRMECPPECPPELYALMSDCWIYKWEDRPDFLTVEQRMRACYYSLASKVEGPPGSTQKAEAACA

For the assay, the target named is human ZAP70 Tyrosine Kinase, ZAP70 (gene 7535) (UniProt P43403). Description: ERF_FR_ENZ_hZAP70: Eurofins (ERF) Enzymatic Radiometric [Km ATP] KinaseProfiler LeadHunter Assay for human ZAP70 Tyrosine Kinase. The protocol:
ERF_FR_ENZ_hZAP70 is a biochemical, single-readout assay that uses extracted gene-proteins in a cell-free assay. Measurements were taken 0.25 hour after chemical dosing in a 96-well plate. See ZAP70 Human TK Kinase Enzymatic HTRF Assay [Km ATP], Cerep.ERF_FR_ENZ_hZAP70 is an assay component calculated from the ERF_FR_ENZ_hZAP70 assay. It is designed to measure enzyme activity using a type of enzyme reporter as detected by fluorescence intensity with HTRF technology.Data from the assay component ERF_FR_ENZ_hZAP70 was analyzed at the assay endpoint, ERF_FR_ENZ_hZAP70, in the positive analysis fitting direction relative to DMSO as the negative control and baseline of activity. Using a type of enzyme reporter, loss-of-signal activity can be used to understand changes in enzymatic activity as they relate to gene ZAP70. To generalize the intended target to other relatable targets, this assay endpoint is annotated to the kinase intended target family, where the subfamily is protein tyrosine kinase.
ZAP-70 (h) is incubated with 50 mM Tris pH 7.5, 0.1 mM EGTA, 0.1 mM Na3VO4, 0.1% […], 0.1 mg/mL poly(Glu, Tyr) 4:1, 10 mM MnCl2, 10 mM MgAcetate and [gamma-33P]-ATP (specific activity and concentration as required). The reaction is initiated by the addition of the Mg/ATP mix. […]
Take `O=C(/C=C/c1ccc(O)cc1)CC(=O)/C=C/c1ccc(O)cc1`: the compound was classed as inactive.
